Measured values: PubChem BioAssay (NCATS)
Calls of active or inactive are those of the source. The call rests on the fitted dose curve; in most records, active means well fitted inhibition curve with a large enough effect; inconclusive means small, poorly fitted or top-dose-only effect; inactive means flat fitted curve, though single readings scatter.

target: DNA dC->dU-editing enzyme APOBEC-3G (Homo sapiens) (UniProt Q9HC16); experiment: qHTS for inhibitors of Vif-A3G interactions: Validation (AID 588379); conditions: Vif-A3G protein interaction assay; series mostly up to 46.1 µM; activity change, negative = inhibition: at the top concentration; further: 0% is about no effect
Excerpt: The recent discovery and characterization of host restriction factors, which provide a potent defense to invading retroviruses, has provided new targets for antiviral drug development. APOBEC3G (A3G) and APOBEC3F (A3F) are potent cytidine deaminases that block HIV-1 replication; HIV-1 expresses the Vif protein, which counteracts A3G and A3F by binding to them and inducing their proteasomal degradation.
The Vif-A3G and Vif-A3F interactions provide two potential targets for development of small molecules which can interfere with the ability of Vif to degrade A3G or A3F. […] To identify inhibitors that can interfere with Vif mediated degradation of A3G and A3F, we have developed Hela cell lines that stably express A3G or A3F tagged with eYFP at the C-terminal end (A3G-eYFP or A3F-eYFP, respectively) and Vif. In the absence of an inhibitor, Vif induces degradation of A3G-eYFP and A3F-eYFP, and the cells are not fluorescent. In the presence of an inhibitor, it is expected that Vif will be unable to degrade A3G-eYFP and/or A3F-eYFP, resulting in an increase in yellow fluorescence. In this assays Vif A3G was screened against the Molecular Library Small Molecile Repository (MLSMR).
NIH Chemical Genomics Center [NCGC]
NIH Molecular Libraries Probe Centers Network [MLPCN]
Assay Submitter (PI): Vinay Pathak, National Cancer Institute
5 uL of 700 cells/well of A3G-YFP cells are dispensed into black, clear bottom plates. The plates are incubated overnight at 37 deg C. 23 nL of compounds are added by pintool. The plates are incubated overnight at 37 deg C and then read on the TTP Acumen (Ex 488/ Em 500-530).

Sequence of DNA dC->dU-editing enzyme APOBEC-3G (Homo sapiens) (Q9HC16 whole entry, looked up): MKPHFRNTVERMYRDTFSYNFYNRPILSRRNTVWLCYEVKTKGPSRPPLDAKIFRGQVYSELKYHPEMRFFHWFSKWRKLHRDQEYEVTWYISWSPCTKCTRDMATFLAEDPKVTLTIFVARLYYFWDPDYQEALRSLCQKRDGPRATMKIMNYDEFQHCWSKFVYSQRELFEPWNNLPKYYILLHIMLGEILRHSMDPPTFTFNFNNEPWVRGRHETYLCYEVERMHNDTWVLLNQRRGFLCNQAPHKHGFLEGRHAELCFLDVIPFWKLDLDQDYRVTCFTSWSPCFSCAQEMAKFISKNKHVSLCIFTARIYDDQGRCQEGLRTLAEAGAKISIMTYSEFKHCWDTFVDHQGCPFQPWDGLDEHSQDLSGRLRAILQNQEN

Activity change, negative = inhibition, inactive:
CN1[C@@H]2CC(OC(=O)[C@H](CO)c3ccccc3)C[C@@H]1[C@H]1O[C@H]12 (stereo not given in full) -5.41%
O=C1C(=O)N(Cc2ccc(Cl)c(Cl)c2)c2ccccc21 -0.101%
C[C@@H](CCCCC(=O)Nc1ccc(C(F)(F)F)cc1)NCCc1cnc[nH]1 1.58%
N[C@@H](Cc1cc(-c2ccc(Cl)cc2Cl)cc(CP(=O)(O)O)c1O)C(=O)O -3.31%
COc1ccc2cccc(N3CCN(CCNC(=O)c4ccc(F)cc4)CC3)c2c1 -0.131%
N[C@H](C(=O)O)C1[C@H](C(=O)O)[C@H]1C(=O)O (stereo not given in full) 0.893%
CC(C)NC[C@@H](O)COc1cccc2[nH]ccc12 -5.82%
CC(C)SC(=N)N 0.755%
CC(C)[N+]1(C)[C@@H]2CC[C@H]1CC(OC(=O)[C@@H](CO)c1ccccc1)C2 (stereo not given in full) 1.23%
C[C@H](O)CO[C@H]1[C@H]2O[C@H]3[C@H](O)[C@@H](O)[C@@H](O[C@H]4[C@H](O)[C@@H](O)[C@@H](O[C@H]5[C@H](O)[C@@H](O)[C@@H](O[C@H]6[C@H](O)[C@@H](OC[C@H](C)O)[C@@H](O[C@H]7[C@H](O)[C@@H](OC[C@H](C)O)[C@@H](O[C@H]8[C@H](O)[C@@H](O)[C@@H](O[C@@H]([C@@H]1O)[C@@H](CO)O2)O[C@@H]8CO)O[C@@H]7CO)O[C@@H]6CO)O[C@@H]5CO)O[C@@H]4CO)O[C@@H]3CO -1.61%
N[C@@](C(=O)O)(c1ccc(P(=O)(O)O)cc1)C1CC1 -1.85%
C[C@@](N)(C(=O)O)c1ccc(S(=O)(=O)O)cc1 -4.48%
CCCCCCCCCCCCCCCC(=O)NC(C)C 2.17%
CC1(C)C(=O)NC2=C1C(=O)C(=O)c1ccccc12 0.525%
CC(C)NC[C@@H](O)COc1ccc(COCCOC(C)C)cc1 -1.83%
Nc1nc(NCCc2ccc(O)cc2)nc2nc(-c3ccco3)nn12 5.2%
N[C@@H](Cn1cc(I)c(=O)n(Cc2ccc(C(=O)O)cc2)c1=O)C(=O)O -0.498%
COc1cc(N)c(Cl)cc1C(=O)OCCCN1CCCCC1 -1.56%
O=C(O)CCC/C=C\C[C@@H]1CO[C@H](C(F)(F)F)O[C@@H]1c1ccccc1O -1.59%
CCCCCC(=O)O[C@H](CC(=O)O)C[N+](C)(C)C -5.31%
c1ccc2sc(N3CCN(Cc4ccc5c(c4)OCO5)CC3)nc2c1 0.0934%
N[C@@]1(C(=O)O)CN[C@H](C(=O)O)C1 -0.729%
CC(C)C[C@@H](NC(=O)OCC1c2ccccc2-c2ccccc21)C(=O)O -2.21%
N[C@@H](CCCP(=O)(O)O)C(=O)O 2.57%
CC(=O)ON(C(C)=O)S(=O)(=O)c1ccc(Cl)cc1 4.31%
N[C@H](C(=O)O)c1ccc(C(=O)O)cc1 -3.58%
COc1cc([C@@H]2c3cc4c(cc3[C@@H](O[C@@H]3O[C@H]5CO[C@@H](C)O[C@@H]5[C@@H](O)[C@H]3O)[C@@H]3COC(=O)[C@@H]23)OCO4)cc(OC)c1O 2.16%
C[C@](O)(C(=O)Nc1ccc(S(=O)(=O)c2ccccc2)cc1)C(F)(F)F -2.72%
N#C/C(=C\c1ccc(O)c(O)c1)C(N)=O -6.71%
Cc1c(-c2ccc(Cl)cc2)noc1C1CCN(CCc2ccccc2)CC1 1.32%
CCCCCCCCCCCCCCCC(=O)C(F)(F)F -0.942%
CSc1cc2c(cc1C(F)(F)F)N(C(=O)Nc1cccnc1)CC2 -1.47%
O=C1c2ccccc2CC[C@H]1CNCCc1ccc(O)cc1 3.65%
Clc1cccc(Nc2nnc(-c3ccccc3)c3ccccc23)c1 0.264%
NC1(C(=O)O)CCC1 -0.377%
C[N+](C)(C)CCCCCNCC12CC3CC(CC(C3)C1)C2 -2.06%
CC(C)(C)Cn1nc(-c2ccc(Cl)cc2)c2c(N)ncnc21 -3.07%

Potency, inactive:
N[C@@H](CO)C(=O)O
C[C@@](N)(C(=O)O)c1ccc(C(=O)O)cc1
CCCCCCc1c(C[C@H](N)C(=O)O)o[nH]c1=O
